From ChEMBL document CHEMBL1961873, “Compounds: GSK PKIS; Assays: Nanosyn kinase panel” (2012)

Columns and labels:
[1] = system: Tyrosine-protein kinase ABL1 (Homo sapiens), P00519 [T315I]; settings: at 1 µM
[2] = system: Tyrosine-protein kinase ABL1 (Homo sapiens), P00519 [Y253F]; settings: at 0.1 µM
[3] = system: Tyrosine-protein kinase ABL1 (Homo sapiens), P00519 [Y253F]; settings: at 1 µM
[4] = target: Tyrosine-protein kinase ABL1 (Homo sapiens) (UniProt P00519); settings: at 0.1 µM
[5] = target: Tyrosine-protein kinase ABL1 (Homo sapiens) (UniProt P00519); settings: at 1 µM
[6] = target: ALK tyrosine kinase receptor (Homo sapiens) (UniProt Q9UM73); settings: at 0.1 µM
Sequence of ALK tyrosine kinase receptor (Homo sapiens) (Q9UM73 19-1620 limits assumed): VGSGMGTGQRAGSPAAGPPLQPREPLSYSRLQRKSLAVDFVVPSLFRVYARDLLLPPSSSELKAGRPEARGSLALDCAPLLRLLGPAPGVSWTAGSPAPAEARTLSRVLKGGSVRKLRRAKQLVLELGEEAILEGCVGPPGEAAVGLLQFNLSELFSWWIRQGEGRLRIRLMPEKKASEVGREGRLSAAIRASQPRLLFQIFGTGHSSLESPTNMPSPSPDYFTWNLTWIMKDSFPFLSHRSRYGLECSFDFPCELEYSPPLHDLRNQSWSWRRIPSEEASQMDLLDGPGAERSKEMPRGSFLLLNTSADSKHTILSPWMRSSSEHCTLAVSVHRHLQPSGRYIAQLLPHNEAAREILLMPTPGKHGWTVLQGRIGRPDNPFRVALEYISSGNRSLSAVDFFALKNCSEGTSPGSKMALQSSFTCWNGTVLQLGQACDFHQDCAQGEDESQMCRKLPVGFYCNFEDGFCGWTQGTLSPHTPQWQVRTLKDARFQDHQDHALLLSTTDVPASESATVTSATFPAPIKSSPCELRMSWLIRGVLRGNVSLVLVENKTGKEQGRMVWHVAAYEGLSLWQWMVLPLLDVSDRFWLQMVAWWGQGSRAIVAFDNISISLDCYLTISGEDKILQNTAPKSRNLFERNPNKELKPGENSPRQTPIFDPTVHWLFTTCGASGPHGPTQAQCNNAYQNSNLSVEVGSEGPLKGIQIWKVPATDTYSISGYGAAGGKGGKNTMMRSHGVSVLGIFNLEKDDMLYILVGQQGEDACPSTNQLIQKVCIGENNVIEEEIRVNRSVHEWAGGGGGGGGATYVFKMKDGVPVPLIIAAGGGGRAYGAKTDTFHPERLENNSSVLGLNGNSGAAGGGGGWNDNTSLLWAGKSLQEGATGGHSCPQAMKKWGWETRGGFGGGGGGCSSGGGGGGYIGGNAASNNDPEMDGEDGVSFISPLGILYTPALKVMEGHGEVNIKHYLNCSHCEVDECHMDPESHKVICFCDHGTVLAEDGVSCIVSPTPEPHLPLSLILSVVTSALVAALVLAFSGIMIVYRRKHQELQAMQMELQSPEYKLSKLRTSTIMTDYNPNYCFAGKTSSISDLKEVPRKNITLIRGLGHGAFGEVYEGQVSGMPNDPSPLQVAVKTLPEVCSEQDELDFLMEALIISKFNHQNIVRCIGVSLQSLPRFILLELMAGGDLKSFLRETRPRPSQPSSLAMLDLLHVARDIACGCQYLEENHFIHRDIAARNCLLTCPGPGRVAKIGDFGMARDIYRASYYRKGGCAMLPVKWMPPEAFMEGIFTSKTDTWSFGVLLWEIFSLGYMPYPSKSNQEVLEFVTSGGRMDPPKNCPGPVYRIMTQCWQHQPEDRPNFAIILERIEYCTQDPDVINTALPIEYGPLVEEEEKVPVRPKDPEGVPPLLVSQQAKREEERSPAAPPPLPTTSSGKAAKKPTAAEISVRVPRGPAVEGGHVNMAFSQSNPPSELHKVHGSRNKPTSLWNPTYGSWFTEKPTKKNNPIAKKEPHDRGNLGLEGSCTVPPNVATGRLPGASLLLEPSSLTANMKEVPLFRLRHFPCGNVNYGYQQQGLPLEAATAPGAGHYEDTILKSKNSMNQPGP

[7] = target: ALK tyrosine kinase receptor (Homo sapiens) (UniProt Q9UM73); settings: at 1 µM
[8] = target: Tyrosine-protein kinase ABL2 (Homo sapiens) (UniProt P42684); settings: at 0.1 µM
Sequence of Tyrosine-protein kinase ABL2 (Homo sapiens) (P42684 whole entry): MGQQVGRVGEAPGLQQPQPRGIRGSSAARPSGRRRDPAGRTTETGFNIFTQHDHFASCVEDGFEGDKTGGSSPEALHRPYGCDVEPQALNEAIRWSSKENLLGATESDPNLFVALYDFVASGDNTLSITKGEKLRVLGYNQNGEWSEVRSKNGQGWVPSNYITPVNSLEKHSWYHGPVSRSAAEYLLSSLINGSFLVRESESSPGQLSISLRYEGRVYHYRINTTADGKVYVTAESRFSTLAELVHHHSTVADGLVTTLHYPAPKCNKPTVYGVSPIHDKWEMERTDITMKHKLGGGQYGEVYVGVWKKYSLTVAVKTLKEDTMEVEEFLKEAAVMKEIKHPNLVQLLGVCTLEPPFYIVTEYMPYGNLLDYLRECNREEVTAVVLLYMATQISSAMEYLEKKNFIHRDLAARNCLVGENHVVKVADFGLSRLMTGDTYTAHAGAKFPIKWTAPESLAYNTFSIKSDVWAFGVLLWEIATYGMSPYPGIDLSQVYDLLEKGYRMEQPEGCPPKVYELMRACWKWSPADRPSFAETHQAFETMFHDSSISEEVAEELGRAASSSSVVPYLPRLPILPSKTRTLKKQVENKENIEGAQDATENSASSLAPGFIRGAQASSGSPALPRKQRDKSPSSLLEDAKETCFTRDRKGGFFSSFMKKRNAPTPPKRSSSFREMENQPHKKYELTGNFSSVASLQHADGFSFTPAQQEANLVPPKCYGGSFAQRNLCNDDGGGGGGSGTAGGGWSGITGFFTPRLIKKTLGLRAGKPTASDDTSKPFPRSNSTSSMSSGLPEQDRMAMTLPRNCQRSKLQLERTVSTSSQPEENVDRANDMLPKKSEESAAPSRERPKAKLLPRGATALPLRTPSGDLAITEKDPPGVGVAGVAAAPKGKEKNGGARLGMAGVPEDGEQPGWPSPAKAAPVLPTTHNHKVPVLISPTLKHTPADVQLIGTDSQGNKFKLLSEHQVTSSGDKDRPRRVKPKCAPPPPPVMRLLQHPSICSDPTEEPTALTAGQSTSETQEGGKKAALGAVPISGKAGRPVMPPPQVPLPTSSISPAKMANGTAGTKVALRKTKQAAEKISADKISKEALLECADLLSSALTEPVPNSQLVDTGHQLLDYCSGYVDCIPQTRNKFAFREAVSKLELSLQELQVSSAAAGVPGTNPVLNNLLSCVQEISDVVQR

[9] = target: Tyrosine-protein kinase ABL2 (Homo sapiens) (UniProt P42684); settings: at 1 µM
[10] = target: Tyrosine-protein kinase receptor UFO (Homo sapiens) (UniProt P30530); settings: at 0.1 µM
[11] = target: Tyrosine-protein kinase receptor UFO (Homo sapiens) (UniProt P30530); settings: at 1 µM
[12] = target: Tyrosine-protein kinase Blk (Homo sapiens) (UniProt P51451); settings: at 0.1 µM
Sequence of Tyrosine-protein kinase Blk (Homo sapiens) (P51451 2-505 limits assumed): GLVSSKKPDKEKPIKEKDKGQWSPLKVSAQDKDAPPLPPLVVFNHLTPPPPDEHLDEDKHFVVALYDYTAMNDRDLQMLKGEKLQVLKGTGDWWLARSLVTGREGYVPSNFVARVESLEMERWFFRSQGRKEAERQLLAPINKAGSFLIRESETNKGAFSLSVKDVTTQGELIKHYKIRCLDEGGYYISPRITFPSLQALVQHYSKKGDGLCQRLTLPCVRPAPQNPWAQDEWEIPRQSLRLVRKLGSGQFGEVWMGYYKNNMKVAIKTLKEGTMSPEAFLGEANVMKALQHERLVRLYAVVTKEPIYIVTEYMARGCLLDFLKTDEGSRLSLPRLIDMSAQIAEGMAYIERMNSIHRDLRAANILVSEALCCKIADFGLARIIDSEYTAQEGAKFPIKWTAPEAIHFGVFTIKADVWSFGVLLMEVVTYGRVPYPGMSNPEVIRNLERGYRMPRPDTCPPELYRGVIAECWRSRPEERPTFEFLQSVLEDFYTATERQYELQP

[13] = target: Tyrosine-protein kinase Blk (Homo sapiens) (UniProt P51451); settings: at 1 µM
[14] = target: T1, Cytoplasmic tyrosine-protein kinase BMX (Homo sapiens) (UniProt P51813); settings: at 0.1 µM
T1 sequence (whole entry): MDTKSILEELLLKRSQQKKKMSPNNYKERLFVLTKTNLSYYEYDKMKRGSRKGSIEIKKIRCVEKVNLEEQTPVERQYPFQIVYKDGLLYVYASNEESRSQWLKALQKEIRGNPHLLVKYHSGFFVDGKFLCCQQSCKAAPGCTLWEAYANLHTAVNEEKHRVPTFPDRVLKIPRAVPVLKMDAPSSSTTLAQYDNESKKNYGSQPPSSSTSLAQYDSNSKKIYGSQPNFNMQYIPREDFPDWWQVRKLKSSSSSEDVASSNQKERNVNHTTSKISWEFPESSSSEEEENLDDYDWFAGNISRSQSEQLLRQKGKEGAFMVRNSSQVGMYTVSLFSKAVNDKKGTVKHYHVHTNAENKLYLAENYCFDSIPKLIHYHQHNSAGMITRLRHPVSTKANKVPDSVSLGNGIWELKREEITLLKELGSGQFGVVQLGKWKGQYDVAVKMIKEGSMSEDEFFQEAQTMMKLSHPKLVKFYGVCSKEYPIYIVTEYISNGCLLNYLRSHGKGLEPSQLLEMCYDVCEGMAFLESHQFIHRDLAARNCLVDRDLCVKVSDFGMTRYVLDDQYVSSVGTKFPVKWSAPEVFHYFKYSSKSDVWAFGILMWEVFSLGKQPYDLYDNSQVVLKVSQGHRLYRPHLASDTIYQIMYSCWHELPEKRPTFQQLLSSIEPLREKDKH

[15] = target: T1, Cytoplasmic tyrosine-protein kinase BMX (Homo sapiens); settings: at 1 µM
[16] = target: Protein-tyrosine kinase 6 (Homo sapiens) (UniProt Q13882); settings: at 0.1 µM
Sequence of Protein-tyrosine kinase 6 (Homo sapiens) (Q13882 whole entry, looked up): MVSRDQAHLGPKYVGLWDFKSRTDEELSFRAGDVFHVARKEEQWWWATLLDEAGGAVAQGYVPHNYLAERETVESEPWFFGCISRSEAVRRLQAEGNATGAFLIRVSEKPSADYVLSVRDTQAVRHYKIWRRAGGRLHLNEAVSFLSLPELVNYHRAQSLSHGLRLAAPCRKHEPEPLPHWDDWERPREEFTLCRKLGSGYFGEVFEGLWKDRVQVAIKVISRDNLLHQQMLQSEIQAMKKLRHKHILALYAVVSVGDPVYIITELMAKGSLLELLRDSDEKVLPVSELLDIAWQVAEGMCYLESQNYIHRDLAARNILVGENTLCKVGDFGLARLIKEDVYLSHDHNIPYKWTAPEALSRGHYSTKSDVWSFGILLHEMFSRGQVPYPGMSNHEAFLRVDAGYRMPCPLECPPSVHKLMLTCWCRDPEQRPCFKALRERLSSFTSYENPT

[17] = target: Protein-tyrosine kinase 6 (Homo sapiens) (UniProt Q13882); settings: at 1 µM
[18] = target: Tyrosine-protein kinase BTK (Homo sapiens) (UniProt Q06187); settings: at 0.1 µM
Sequence of Tyrosine-protein kinase BTK (Homo sapiens) (Q06187 whole entry): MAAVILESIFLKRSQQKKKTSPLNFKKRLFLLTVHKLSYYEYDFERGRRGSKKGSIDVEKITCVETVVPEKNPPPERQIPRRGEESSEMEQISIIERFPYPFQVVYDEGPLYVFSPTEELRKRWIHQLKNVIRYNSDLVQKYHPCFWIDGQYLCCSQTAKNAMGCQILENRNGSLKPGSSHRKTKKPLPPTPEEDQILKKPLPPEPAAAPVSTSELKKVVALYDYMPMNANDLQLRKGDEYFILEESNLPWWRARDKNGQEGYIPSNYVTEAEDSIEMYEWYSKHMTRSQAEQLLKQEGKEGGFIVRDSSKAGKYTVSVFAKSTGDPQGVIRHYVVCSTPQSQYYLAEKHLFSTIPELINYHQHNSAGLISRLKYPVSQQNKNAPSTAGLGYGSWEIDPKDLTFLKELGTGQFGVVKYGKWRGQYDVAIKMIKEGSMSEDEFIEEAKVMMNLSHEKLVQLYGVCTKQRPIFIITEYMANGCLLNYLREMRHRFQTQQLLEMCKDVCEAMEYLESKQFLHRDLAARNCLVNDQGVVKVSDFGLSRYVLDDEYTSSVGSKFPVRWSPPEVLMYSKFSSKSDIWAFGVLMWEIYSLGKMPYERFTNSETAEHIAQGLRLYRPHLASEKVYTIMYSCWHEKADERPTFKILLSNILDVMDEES

[19] = target: Tyrosine-protein kinase BTK (Homo sapiens) (UniProt Q06187); settings: at 1 µM
[20] = target: Tyrosine-protein kinase CSK (Homo sapiens) (UniProt P41240); settings: at 0.1 µM;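 also: value given is the averaged percent inhibition of CSK kinase activity, from the GSK PKIS kinase inhibitor set screening panel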
Sequence of Tyrosine-protein kinase CSK (Homo sapiens) (P41240 2-450 limits assumed): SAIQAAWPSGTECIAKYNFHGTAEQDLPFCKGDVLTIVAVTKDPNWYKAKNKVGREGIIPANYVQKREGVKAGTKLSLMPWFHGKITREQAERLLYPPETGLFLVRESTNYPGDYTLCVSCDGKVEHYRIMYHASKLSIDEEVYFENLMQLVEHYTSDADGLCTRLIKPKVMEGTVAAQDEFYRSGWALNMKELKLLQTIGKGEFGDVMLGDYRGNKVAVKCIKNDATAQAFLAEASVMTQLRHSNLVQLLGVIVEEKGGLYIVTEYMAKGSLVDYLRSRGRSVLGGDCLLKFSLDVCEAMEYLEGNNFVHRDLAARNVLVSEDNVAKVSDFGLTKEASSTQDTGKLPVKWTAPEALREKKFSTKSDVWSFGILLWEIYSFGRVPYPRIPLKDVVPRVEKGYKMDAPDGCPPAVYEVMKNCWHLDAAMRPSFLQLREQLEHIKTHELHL

Structure (SMILES)	inhibition [1] [%]	inhibition [2] [%]	inhibition [3] [%]	inhibition [4] [%]	inhibition [5] [%]	inhibition [6] [%]	inhibition [7] [%]	inhibition [8] [%]	inhibition [9] [%]	inhibition [10] [%]	inhibition [11] [%]	inhibition [12] [%]	inhibition [13] [%]	inhibition [14] [%]	inhibition [15] [%]	inhibition [16] [%]	inhibition [17] [%]	inhibition [18] [%]	inhibition [19] [%]	inhibition [20] [%]
NC(=O)c1cccc(Nc2nccc(Nc3cccc4[nH]ncc34)n2)c1	25.4	84.1	98.5	70.2	84.9	-0.3	15.4	69.1	88.6	4.05	7.82	9.56	66.3	21.6	73.8	68.6	99.7	3.23	19.9	-2.2
NS(=O)(=O)c1ccc(N/N=C2\C(=O)Nc3ccc(C(=O)NCCc4c[nH]cn4)cc32)cc1	11.6	3.56	12.1	5.35	15.3	3.67	12.9	4.29	9.57	-2.52	9.57	4.25	17.2	-1.78	6.53	7.16	5.31	1.88	1.29	8.17
Cn1cc(C=C2C(=O)Nc3cccnc32)c2ccccc21	43.9	10.6	48.7	7.81	44.7	5.12	9.81	3.71	20.9	-2.84	19.1			3.27	4.89	0.63	2.28	1.87	3.46	1.5
Cc1nnc(-c2ccc(C)c(-c3ccc(C(=O)Nc4cccc(C#N)c4)cc3)c2)o1	2.58	1.18	3.76	3.64	5.81	3.61	2.36	4.17	6.56	-4.6		2.41	3.76	4.54	2.78	2.27	2.95	-0.22	1.88	0.99
[O-][S+]1CCN(Cc2ccc(-c3ccc4ncnc(Nc5ccc(OCc6ccccc6)c(F)c5)c4c3)o2)CC1	-1.37	2.33	-0.81	1.83	5.78	1.75	4.79	3.02	3.87	-4.98	-2.42	1.92	5.97	4.65	5.88	0.34	6.21	1.11	1.74	3.39
CN1CCC(C(=O)Nc2n[nH]c3nnc(-c4ccccc4)cc23)CC1	5.74	1.97	5.41	2.03	4.42	2.9	6.61	0.96	2.58	-5.95		3.19	1.79	4.52	3.87	4.01	6.78	-0.63	-0.24	4.02
COc1cccc(-n2ncc3c(N/N=C/c4cccc(F)c4)ncnc32)c1	51.8	57.7	89.2	12	69.3	-1.54	-1.21	3.52	52.4	-2.89	1.49	-0.8	17.9	16.8	13.8	-0.23	5.33	-5.62	-4.52	1.19
